# Measured values from the supplement of paper PMC12045047.
# Where a name gives a salt, the structure may show the parent alone. Values without a mark were called inactive.
# Tested on: primary human airway basal cells (HBEC, luciferase-transduced)
# Assay: proliferation (luciferase bioluminescence) Z score relative to plate mean; higher = more proliferation / more cells, active = 1.96 or more
# Conditions: donor: 1, library: ENZO Libraries, 4 days
# Description: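 Primary human bronchial epithelial (airway basal) cells from two donors, lentivirally transduced with pHIV-Luc-ZsGreen, were seeded at 2000 cells/well in 384-well plates in FAD medium with ENZO or Prestwick library compounds and cultured for 4 days. Luciferin was then added and bioluminescence was read as a measure of cell number. Relative light units were converted to Z scores against the plate, and the mean of triplicate wells is reported.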
SMILES,proliferation (0.5 µM),proliferation (5 µM)
O=c1cc(-c2ccc(O)cc2)oc2cc(O)cc(O)c12 [Apigenin],0.308,3.23 (active)
CC[C@H](CO)Nc1nc(NCc2ccccc2)c2ncn(C(C)C)c2n1 [Roscovitine],-0.00187,-0.592
COc1cccc(-c2cc(=O)c3ccccc3o2)c1N,2.9 (active),2.39 (active)
CC(C)C[C@H](NP(=O)(O)O[C@@H]1O[C@@H](C)[C@H](O)[C@@H](O)[C@H]1O)C(=O)N[C@@H](Cc1c[nH]c2ccccc12)C(=O)O [Phosphoramidon],-0.109,0.079
O=C(O)c1ccc2nc(-c3ccccc3)c(-c3ccccc3)nc2c1,-0.199,-0.68
Oc1c2ccccc2c2c3c(cccc13)N=N2,0.134,-0.168
CC(C(=O)Nc1cccc(/N=C/c2c(O)ccc3ccccc23)c1)c1ccccc1 (centres undefined) [Salermide],-0.719,-0.645
N=C(N)Nc1ccc(C(=O)Oc2ccc3cc(C(=N)N)ccc3c2)cc1 [Nafamostat mesylate],0.0117,-0.0211
CCOC(=O)c1ccc(OC(=O)CCCCCNC(=N)N)cc1 [Gabexate mesylate],-0.301,0.0316
Cn1cnc2nc(NCCO)nc(NCc3ccccc3)c21 [Iso-olomoucine],0.048,0.096
N#C/C(=C\c1ccc(O)c(O)c1)C(N)=O,-0.0866,-0.0854
CSCCC(C=O)NC(=O)C(CC(C)C)NC(=O)[C@H](CC(C)C)NC(C)=O (some centres undefined) [Calpain Inhibitor II (ALLM)],0.241,-0.104
CN(C)CCCn1cc(C2=C(c3c[nH]c4ccccc34)C(=O)NC2=O)c2ccccc21,2.64 (active),-0.932
NC(=O)c1cccc(-c2cccc(OC(=O)NC3CCCCC3)c2)c1,0.0752,0.55
O=C1Nc2ccccc2/C1=C1/Nc2ccccc2C1=O [Indirubin],-0.759,-1.2
CCCC[C@@H](C=O)NC(=O)[C@H](CC(C)C)NC(=O)OCc1ccccc1 [Calpeptin],-0.319,0.152
N#CC(C#N)=C(N)/C(C#N)=C/c1cc(O)c(O)c(O)c1,-0.239,-0.228
NCCCC[C@H](N[C@@H](CCc1ccccc1)C(=O)O)C(=O)N1CCC[C@H]1C(=O)O [Lisinopril],-0.405,0.0284
CC(C)C[C@H](NC(=O)N[C@H](C(=O)N[C@@H](CCC(N)=O)C(=O)N[C@@H](C)C=O)[C@@H]1CCNC(=N)N1)C(=O)O [Elastatinal],-0.455,-0.0211
O=C(CCCCCCC(=O)NO)NO [Suberoyl bis-hydroxamic acid],0.147,-0.101
CCN1C(=O)C=CC1=O [N-Ethylmaleimide],0.0934,-0.247
C=CC(=O)c1ccc2ccccc2c1,0.129,-0.357
